Measured values: the supplement of paper PMC10849652
About 7,900 targets were measured; listed, in parts, are those with a hit and a random draw of the rest. About 0.6% of all pairs of compound and target were hits.

What was measured:
Assay in all cases: log2 fold change, soluble protein after heating vs DMSO (PISA); higher = thermal stabilisation; K562 cells, 10 uM, 30 min; active = over 0.2 and 3.5 SD of the protein, either way, in both replicates (recomputed)
saracatinib = compound: CN1CCN(CCOc2cc(OC3CCOCC3)c3c(Nc4c(Cl)ccc5c4OCO5)ncnc3c2)CC1 [saracatinib]
Method in brief: (§1)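 Soluble protein was quantified by TMTpro 16plex LC-MS/MS after channel sums were equalised. It was obtained as the supernatant after 21,000xg for 90 min from pooled aliquots of K562 cells (2×10^6 cells/mL, 10 μM compound, 30 min) heated for 3 min across 48°C-58°C and extracted in PBS with 0.5% NP-40 at 4°C. Thermal stability values are relative to control samples and come from duplicates. They are given as log2 fold changes.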

sotrastaurin = compound: CN1CCN(c2nc(C3=C(c4c[nH]c5ccccc45)C(=O)NC3=O)c3ccccc3n2)CC1 [sotrastaurin]
Method in brief: as §1

alvocidib = compound: CN1CC[C@H](c2c(O)cc(O)c3c(=O)cc(-c4ccccc4Cl)oc23)[C@H](O)C1 [alvocidib]
Method in brief: as §1

Tubastatin A = compound: CN1CCc2c(c3ccccc3n2Cc2ccc(C(=O)NO)cc2)C1 [Tubastatin A]
Method in brief: as §1

[1] = compound: CNC(=O)C1=CC=CC=C1NC2=NC(=NC=C2Cl)NC3=C(C=C(C=C3)N4CCOCC4)OC
Method in brief: as §1

defactinib = compound: CNC(=O)c1ccc(Nc2ncc(C(F)(F)F)c(NCc3nccnc3N(C)S(C)(=O)=O)n2)cc1 [defactinib]
Method in brief: as §1

rucaparib = compound: CNCc1ccc(-c2[nH]c3cc(F)cc4c3c2CCNC4=O)cc1 [rucaparib]
Method in brief: as §1

[2] = compound: CNc1nc(-c2ccc3c(N)n[nH]c3c2)cc(N2C[C@@H](C(=O)NC3CCCCC3)CC[C@H]2C)n1
Method in brief: as §1

encorafenib = compound: COC(=O)N[C@@H](C)CNc1nccc(-c2cn(C(C)C)nc2-c2cc(Cl)cc(NS(C)(=O)=O)c2F)n1 [encorafenib]
Method in brief: as §1

[3] = compound: COC(=O)[C@H](CCSC)NC(=O)C1=C(C=C(C=C1)NC[C@H](CS)N)C2=CC=CC=C2
Method in brief: as §1

[4] = compound: COC1=CC=C(C=C1)CN2C=CC3=C2C=C(C=C3)C(=O)NO
Method in brief: as §1

filanesib = compound: CON(C)C(=O)N1N=C(c2cc(F)ccc2F)S[C@@]1(CCCN)c1ccccc1 [filanesib]
Method in brief: as §1

zotarolimus = compound: CO[C@H]1C[C@@H]2CC[C@@H](C)[C@@](O)(O2)C(=O)C(=O)N2CCCC[C@H]2C(=O)O[C@H]([C@H](C)C[C@@H]2CC[C@H](n3cnnn3)[C@H](OC)C2)CC(=O)[C@H](C)/C=C(\C)[C@@H](O)[C@@H](OC)C(=O)[C@H](C)C[C@H](C)/C=C/C=C/C=C/1C [zotarolimus]
Method in brief: as §1

idasanutlin = compound: COc1cc(C(=O)O)ccc1NC(=O)[C@@H]1N[C@@H](CC(C)(C)C)[C@](C#N)(c2ccc(Cl)cc2F)[C@H]1c1cccc(Cl)c1F [idasanutlin]
Method in brief: as §1

alisertib = compound: COc1cc(Nc2ncc3c(n2)-c2ccc(Cl)cc2C(c2c(F)cccc2OC)=NC3)ccc1C(=O)O [alisertib]
Method in brief: as §1

[5] = compound: COc1cc2nc(-c3cc(F)ccc3O)nc(N[C@@H]3CNC[C@H]3C(C)(C)O)c2cc1OC
Method in brief: as §1

gefitinib = compound: COc1cc2ncnc(Nc3ccc(F)c(Cl)c3)c2cc1OCCCN1CCOCC1 [gefitinib]
Method in brief: as §1

[6] = compound: COc1cccc2cc(-c3nc([C@H]4CC[C@H](C(=O)O)CC4)n4ncnc(N)c34)[nH]c12
Method in brief: as §1

lapatinib = compound: CS(=O)(=O)CCNCc1ccc(-c2ccc3ncnc(Nc4ccc(OCc5cccc(F)c5)c(Cl)c4)c3c2)o1 [lapatinib]
Method in brief: as §1

pictilisib = compound: CS(=O)(=O)N1CCN(Cc2cc3nc(-c4cccc5[nH]ncc45)nc(N4CCOCC4)c3s2)CC1 [pictilisib]
Method in brief: as §1

Measured: log2 fold change

KIF2C (UniProt Q99661)
UniProt Q99661, sequence (Q99661 whole entry, looked up): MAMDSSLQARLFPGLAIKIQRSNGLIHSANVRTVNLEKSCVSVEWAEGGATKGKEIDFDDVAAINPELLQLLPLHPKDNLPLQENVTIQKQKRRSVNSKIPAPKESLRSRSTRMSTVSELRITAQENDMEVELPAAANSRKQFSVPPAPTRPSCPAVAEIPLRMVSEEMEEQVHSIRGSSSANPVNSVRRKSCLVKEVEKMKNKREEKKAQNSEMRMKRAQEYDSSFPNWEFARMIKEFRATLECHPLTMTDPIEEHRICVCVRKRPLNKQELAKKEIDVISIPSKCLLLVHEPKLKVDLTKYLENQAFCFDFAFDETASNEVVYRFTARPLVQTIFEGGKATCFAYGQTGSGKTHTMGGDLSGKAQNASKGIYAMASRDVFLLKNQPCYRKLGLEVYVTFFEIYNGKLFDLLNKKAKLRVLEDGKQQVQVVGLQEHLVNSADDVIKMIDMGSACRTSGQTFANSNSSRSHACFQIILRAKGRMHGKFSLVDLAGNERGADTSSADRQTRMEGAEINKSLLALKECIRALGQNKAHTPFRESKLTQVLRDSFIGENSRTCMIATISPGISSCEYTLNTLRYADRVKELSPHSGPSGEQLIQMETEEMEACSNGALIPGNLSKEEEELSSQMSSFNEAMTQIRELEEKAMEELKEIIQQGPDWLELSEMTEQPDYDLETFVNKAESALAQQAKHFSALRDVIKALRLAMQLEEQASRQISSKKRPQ
inactive: saracatinib 0.003 | sotrastaurin -0.048 | alvocidib -0.019 | Tubastatin A 0.024 | [1] -0.017 | defactinib -0.051 | rucaparib 0.019 | [2] 0.064 | encorafenib 0.142 | [3] -0.092 | [4] 0.063 | filanesib -0.033 | zotarolimus 0.001 | idasanutlin -0.046 | alisertib -0.008 | [5] 0.09 | gefitinib 0.006 | [6] -0.081 | lapatinib -0.048 | pictilisib 0.008

MAP4 (UniProt P27816)
inactive: saracatinib 0.017 | sotrastaurin 0.019 | alvocidib 0.042 | Tubastatin A -0.029 | [1] -0.014 | defactinib 0.016 | rucaparib 0.009 | [2] -0.029 | encorafenib -0.001 | [3] 0.031 | [4] -0.002 | filanesib 0.022 | zotarolimus -0.029 | idasanutlin 0.028 | alisertib -0.034 | [5] -0.027 | gefitinib -0.019 | [6] -0.003 | lapatinib -0.002 | pictilisib -0.078

LARP4 isoform 4 (UniProt Q71RC2)
inactive: saracatinib -0.066 | sotrastaurin -0.051 | alvocidib 0.031 | Tubastatin A 0.041 | [1] 0.047 | defactinib -0.036 | rucaparib 0.257 | [2] 0.059 | encorafenib 0.086 | [3] -0.014 | [4] 0.005 | filanesib 0.111 | zotarolimus -0.007 | idasanutlin 0.071 | alisertib -0.045 | [5] -0.159 | gefitinib 0.01 | [6] -0.125 | lapatinib 0.054 | pictilisib -0.068

LMF2 (UniProt Q9BU23)
UniProt Q9BU23, sequence (Q9BU23 whole entry, looked up): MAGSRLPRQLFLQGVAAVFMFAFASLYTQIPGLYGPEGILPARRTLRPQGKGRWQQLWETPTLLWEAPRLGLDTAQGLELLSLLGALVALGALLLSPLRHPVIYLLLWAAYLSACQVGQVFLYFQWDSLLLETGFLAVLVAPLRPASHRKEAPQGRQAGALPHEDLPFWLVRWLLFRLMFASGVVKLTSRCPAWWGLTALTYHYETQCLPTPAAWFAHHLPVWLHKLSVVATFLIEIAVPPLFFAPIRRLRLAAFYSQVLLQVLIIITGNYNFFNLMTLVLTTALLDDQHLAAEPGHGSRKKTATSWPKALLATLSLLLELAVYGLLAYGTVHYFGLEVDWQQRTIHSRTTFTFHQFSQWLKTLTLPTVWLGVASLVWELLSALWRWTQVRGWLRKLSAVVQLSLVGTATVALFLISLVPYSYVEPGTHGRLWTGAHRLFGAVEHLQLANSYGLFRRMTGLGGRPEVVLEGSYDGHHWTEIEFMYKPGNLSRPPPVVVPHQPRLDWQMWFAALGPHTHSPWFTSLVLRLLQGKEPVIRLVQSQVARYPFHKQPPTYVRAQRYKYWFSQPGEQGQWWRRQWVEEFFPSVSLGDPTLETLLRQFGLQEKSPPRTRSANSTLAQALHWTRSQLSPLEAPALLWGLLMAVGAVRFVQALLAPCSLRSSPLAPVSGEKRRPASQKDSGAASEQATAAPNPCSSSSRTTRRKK
inactive: saracatinib 0.006 | sotrastaurin -0.043 | alvocidib 0.035 | Tubastatin A 0.048 | [1] 0.007 | defactinib 0 | rucaparib 0.082 | [2] -0.02 | encorafenib 0.052 | [3] -0.04 | [4] -0.041 | filanesib -0.011 | zotarolimus -0.027 | idasanutlin -0.02 | alisertib -0.025 | [5] -0.014 | gefitinib 0.013 | [6] -0.021 | lapatinib 0.062 | pictilisib -0.095

MFGE8 (UniProt Q08431)
inactive: saracatinib -0.171 | sotrastaurin -0.013 | alvocidib 0.034 | Tubastatin A 0.08 | [1] 0.066 | defactinib 0.099 | rucaparib -0.043 | [2] -0.018 | encorafenib 0.037 | [3] -0.023 | [4] -0.129 | filanesib 0.129 | zotarolimus -0.03 | idasanutlin 0.05 | alisertib -0.147 | [5] 0.019 | gefitinib 0.069 | [6] -0.124 | lapatinib 0.079 | pictilisib 0.122

LPIN1 isoform 7 (UniProt Q14693)
UniProt Q14693, sequence (Q14693 whole entry, looked up): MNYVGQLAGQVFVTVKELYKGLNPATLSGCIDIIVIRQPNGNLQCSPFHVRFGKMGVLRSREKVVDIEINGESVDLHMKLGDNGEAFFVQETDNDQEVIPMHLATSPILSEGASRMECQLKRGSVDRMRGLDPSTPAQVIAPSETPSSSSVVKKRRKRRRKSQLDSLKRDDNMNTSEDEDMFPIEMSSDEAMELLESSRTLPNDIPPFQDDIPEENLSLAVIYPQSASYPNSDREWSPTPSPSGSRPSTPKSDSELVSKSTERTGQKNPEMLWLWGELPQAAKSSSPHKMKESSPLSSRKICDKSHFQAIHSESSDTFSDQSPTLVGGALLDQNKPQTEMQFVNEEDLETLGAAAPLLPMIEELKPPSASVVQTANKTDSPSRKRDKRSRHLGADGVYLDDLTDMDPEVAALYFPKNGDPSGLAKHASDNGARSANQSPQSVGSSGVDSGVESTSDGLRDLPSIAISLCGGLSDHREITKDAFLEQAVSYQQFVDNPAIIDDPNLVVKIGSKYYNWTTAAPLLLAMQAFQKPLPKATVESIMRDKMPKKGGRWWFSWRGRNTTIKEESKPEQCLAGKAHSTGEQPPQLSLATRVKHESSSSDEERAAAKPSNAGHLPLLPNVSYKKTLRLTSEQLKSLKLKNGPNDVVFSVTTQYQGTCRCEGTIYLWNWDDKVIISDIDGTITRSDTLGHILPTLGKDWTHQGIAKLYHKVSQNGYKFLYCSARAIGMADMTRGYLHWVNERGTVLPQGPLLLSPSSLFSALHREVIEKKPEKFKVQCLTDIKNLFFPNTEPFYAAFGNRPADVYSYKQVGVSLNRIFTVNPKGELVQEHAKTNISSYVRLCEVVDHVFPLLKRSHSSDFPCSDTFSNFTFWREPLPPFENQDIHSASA
inactive: saracatinib 0.003 | sotrastaurin -0.093 | alvocidib -0.059 | Tubastatin A 0.041 | [1] -0.113 | defactinib -0.03 | rucaparib -0.054 | [2] -0.13 | encorafenib 0.009 | [3] 0.035 | [4] -0.079 | filanesib 0.047 | zotarolimus -0.048 | idasanutlin -0.03 | alisertib 0.046 | [5] 0.017 | gefitinib -0.018 | [6] -0.041 | lapatinib -0.101 | pictilisib -0.035

MAP3K4 isoform 2 (UniProt Q9Y6R4)
UniProt Q9Y6R4, sequence (Q9Y6R4 whole entry, looked up): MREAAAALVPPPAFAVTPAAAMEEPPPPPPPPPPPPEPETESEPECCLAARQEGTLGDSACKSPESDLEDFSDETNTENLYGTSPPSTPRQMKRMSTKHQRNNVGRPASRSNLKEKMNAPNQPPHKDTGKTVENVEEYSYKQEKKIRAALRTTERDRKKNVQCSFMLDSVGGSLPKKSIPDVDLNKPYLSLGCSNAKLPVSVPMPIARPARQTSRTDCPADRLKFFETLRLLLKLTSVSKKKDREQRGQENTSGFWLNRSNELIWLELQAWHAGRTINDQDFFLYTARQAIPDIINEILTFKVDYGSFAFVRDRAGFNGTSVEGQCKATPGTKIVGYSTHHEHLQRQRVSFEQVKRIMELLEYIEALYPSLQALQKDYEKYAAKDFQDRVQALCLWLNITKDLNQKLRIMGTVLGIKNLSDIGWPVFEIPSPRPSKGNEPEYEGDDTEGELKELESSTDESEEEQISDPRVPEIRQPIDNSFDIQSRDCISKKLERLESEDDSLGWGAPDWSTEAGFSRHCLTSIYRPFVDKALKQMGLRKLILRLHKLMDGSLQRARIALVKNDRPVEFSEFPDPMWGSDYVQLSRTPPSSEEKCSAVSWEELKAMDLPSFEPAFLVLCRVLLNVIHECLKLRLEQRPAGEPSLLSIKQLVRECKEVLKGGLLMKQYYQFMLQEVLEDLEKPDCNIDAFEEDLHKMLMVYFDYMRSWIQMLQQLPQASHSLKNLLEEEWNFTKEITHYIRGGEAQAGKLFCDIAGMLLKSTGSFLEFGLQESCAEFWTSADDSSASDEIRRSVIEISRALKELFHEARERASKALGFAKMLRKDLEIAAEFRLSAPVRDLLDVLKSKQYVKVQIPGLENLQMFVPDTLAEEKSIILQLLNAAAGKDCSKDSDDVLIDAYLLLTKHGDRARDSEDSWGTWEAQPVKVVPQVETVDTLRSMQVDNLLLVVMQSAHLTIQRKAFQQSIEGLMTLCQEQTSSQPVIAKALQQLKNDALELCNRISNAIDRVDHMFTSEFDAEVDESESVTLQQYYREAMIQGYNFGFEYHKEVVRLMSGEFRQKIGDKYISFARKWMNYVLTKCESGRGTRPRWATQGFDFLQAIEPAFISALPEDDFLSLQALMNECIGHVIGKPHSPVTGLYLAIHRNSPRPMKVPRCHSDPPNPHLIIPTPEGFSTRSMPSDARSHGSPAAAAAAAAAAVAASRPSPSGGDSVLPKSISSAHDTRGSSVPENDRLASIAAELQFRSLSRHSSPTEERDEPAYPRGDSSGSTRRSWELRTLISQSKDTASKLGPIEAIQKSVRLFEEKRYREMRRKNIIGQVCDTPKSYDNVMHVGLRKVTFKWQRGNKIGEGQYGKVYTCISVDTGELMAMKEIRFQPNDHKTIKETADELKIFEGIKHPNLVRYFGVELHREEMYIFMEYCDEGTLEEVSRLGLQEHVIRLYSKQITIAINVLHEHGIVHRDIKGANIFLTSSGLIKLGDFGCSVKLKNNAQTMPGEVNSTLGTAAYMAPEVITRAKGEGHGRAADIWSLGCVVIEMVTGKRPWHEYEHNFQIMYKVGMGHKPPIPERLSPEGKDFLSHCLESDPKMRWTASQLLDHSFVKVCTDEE
inactive: saracatinib 0.077 | sotrastaurin 0.034 | alvocidib -0.093 | Tubastatin A -0.038 | [1] 0.153 | defactinib -0.008 | rucaparib 0.006 | [2] -0.002 | encorafenib -0.023 | [3] 0.029 | [4] 0.004 | filanesib -0.037 | zotarolimus 0.003 | idasanutlin -0.023 | alisertib -0.043 | [5] 0.03 | gefitinib 0.034 | [6] 0.086 | lapatinib 0.024 | pictilisib 0.11

KRAS isoform 2 (UniProt P01116)
UniProt P01116, sequence (P01116 whole entry, looked up): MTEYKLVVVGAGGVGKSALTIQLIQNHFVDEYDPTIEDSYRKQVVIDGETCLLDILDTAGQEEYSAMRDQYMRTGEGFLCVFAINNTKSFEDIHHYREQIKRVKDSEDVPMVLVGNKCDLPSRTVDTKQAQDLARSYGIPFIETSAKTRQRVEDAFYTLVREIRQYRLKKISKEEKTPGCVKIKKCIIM
inactive: saracatinib 0.039 | sotrastaurin 0.045 | alvocidib -0.062 | Tubastatin A -0.036 | [1] 0.027 | defactinib 0.013 | rucaparib -0.028 | [2] 0.011 | encorafenib 0.043 | [3] 0.02 | [4] 0.01 | filanesib 0.005 | zotarolimus -0.033 | idasanutlin 0.099 | alisertib 0.029 | [5] 0.037 | gefitinib 0.015 | [6] 0.033 | lapatinib -0.009 | pictilisib 0.046

LDLR (UniProt P01130)
UniProt P01130, sequence (P01130 whole entry, looked up): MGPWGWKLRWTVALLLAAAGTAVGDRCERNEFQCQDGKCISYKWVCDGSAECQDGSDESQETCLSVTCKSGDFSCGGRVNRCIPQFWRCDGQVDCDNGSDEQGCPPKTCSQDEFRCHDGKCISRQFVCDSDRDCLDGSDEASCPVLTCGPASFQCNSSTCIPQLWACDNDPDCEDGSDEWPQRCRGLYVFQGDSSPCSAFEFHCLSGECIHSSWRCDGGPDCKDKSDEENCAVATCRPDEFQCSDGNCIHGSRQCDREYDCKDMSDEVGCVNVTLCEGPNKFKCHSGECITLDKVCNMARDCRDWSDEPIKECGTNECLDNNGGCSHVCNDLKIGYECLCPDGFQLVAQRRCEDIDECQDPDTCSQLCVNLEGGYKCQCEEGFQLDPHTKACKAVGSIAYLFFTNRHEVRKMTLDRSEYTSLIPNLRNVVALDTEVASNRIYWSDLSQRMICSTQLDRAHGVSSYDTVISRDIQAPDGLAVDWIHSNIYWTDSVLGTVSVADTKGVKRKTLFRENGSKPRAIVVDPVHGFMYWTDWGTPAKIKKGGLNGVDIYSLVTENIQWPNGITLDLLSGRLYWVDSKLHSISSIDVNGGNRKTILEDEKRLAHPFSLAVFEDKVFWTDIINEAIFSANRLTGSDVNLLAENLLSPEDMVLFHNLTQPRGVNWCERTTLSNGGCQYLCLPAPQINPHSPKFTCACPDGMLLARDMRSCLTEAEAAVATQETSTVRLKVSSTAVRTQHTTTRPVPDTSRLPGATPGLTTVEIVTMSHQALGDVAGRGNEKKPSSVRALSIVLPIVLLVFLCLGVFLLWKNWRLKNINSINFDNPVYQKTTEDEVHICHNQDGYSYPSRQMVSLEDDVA
inactive: saracatinib 0.113 | sotrastaurin 0.003 | alvocidib -0.04 | Tubastatin A -0.002 | [1] 0.003 | defactinib -0.033 | rucaparib 0 | [2] -0.065 | encorafenib 0.01 | [3] 0.104 | [4] -0.012 | filanesib 0.005 | zotarolimus -0.07 | idasanutlin 0.009 | alisertib 0.073 | [5] -0.017 | gefitinib 0.095 | [6] 0.008 | lapatinib 0.042 | pictilisib 0.078

IPO9 (UniProt Q96P70)
inactive: saracatinib 0.036 | sotrastaurin -0.13 | alvocidib -0.08 | Tubastatin A -0.02 | [1] 0.034 | defactinib -0.106 | rucaparib -0.051 | [2] -0.136 | encorafenib 0.056 | [3] 0 | [4] 0.014 | filanesib -0.005 | zotarolimus 0.052 | idasanutlin -0.089 | alisertib -0.016 | [5] -0.054 | gefitinib 0.088 | [6] 0.065 | lapatinib 0.011 | pictilisib 0.031

MAPK8 isoform 3 (UniProt P45983)
active: [1] 0.942
inactive: saracatinib -0.006 | sotrastaurin 0.052 | alvocidib 0.087 | Tubastatin A 0.009 | defactinib -0.009 | rucaparib 0.031 | [2] -0.07 | encorafenib 0.029 | [3] -0.029 | [4] 0.025 | filanesib 0.064 | zotarolimus 0.018 | idasanutlin -0.08 | alisertib 0.007 | [5] 0.234 | gefitinib -0.026 | [6] 0.035 | lapatinib -0.045 | pictilisib 0.287

MAP1LC3B2 (UniProt A6NCE7)
inactive: saracatinib 0.016 | sotrastaurin -0.115 | alvocidib -0.063 | Tubastatin A 0.037 | [1] 0.026 | defactinib -0.015 | rucaparib 0.004 | [2] -0.015 | encorafenib 0.032 | [3] -0.048 | [4] -0.026 | filanesib -0.062 | zotarolimus 0.011 | idasanutlin -0.022 | alisertib -0.004 | [5] -0.032 | gefitinib -0.003 | [6] -0.035 | lapatinib -0.011 | pictilisib -0.004

LEO1 (UniProt Q8WVC0)
inactive: saracatinib -0.047 | sotrastaurin -0.085 | alvocidib -0.137 | Tubastatin A 0.061 | [1] -0.039 | defactinib -0.211 | rucaparib -0.151 | [2] -0.055 | encorafenib -0.033 | [3] -0.082 | [4] -0.038 | filanesib 0.021 | zotarolimus 0.175 | idasanutlin 0.023 | alisertib -0.08 | [5] -0.035 | gefitinib 0.009 | [6] -0.034 | lapatinib -0.032 | pictilisib 0.009

MIEF1 (UniProt L0R8F8)
inactive: saracatinib -0.068 | sotrastaurin -0.008 | alvocidib 0.009 | Tubastatin A 0.041 | [1] 0.008 | defactinib -0.003 | rucaparib 0.024 | [2] -0.074 | encorafenib 0.008 | [3] 0.015 | [4] 0.104 | filanesib -0.072 | zotarolimus 0.023 | idasanutlin -0.063 | alisertib -0.084 | [5] -0.148 | gefitinib -0.005 | [6] 0 | lapatinib 0.135 | pictilisib 0.033

IRAK4 (UniProt Q9NWZ3)
inactive: saracatinib -0.026 | sotrastaurin -0.061 | alvocidib -0.106 | Tubastatin A 0.006 | [1] 0.162 | defactinib -0.022 | rucaparib 0.076 | [2] 0.01 | encorafenib 0.006 | [3] -0.071 | [4] 0.012 | filanesib -0.028 | zotarolimus 0.01 | idasanutlin 0.004 | alisertib -0.059 | [5] 0.104 | gefitinib 0.109 | [6] 0.007 | lapatinib -0.004 | pictilisib -0.099
